# Measurements reported in PubChem BioAssay (EPA / NIEHS).
# Results filed as inconclusive are left out. Some structures have more than one record in an assay (separate samples or runs), and their calls can disagree. Calls of active or inactive are those of the source. Rule for the calls: active = hit-call score of the fitted dose curve at least 0.9, where 1 is the maximum; inconclusive = response in the unintended direction; inactive = score below 0.9.
# What was measured:
# [1] = target: Nuclear receptor subfamily 1 group I member 2 (Homo sapiens) (UniProt O75469); experiment: NVS_NR_hPXR: NovaScreen (NVS) Nuclear Receptor Binding Assay for human Pregnane X Receptor (PXR) (AID 2283365);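 note: a drop in FRET signal versus DMSO baseline means the compound binds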
# Chain of Nuclear receptor subfamily 1 group I member 2 (Homo sapiens) (O75469 whole entry, looked up): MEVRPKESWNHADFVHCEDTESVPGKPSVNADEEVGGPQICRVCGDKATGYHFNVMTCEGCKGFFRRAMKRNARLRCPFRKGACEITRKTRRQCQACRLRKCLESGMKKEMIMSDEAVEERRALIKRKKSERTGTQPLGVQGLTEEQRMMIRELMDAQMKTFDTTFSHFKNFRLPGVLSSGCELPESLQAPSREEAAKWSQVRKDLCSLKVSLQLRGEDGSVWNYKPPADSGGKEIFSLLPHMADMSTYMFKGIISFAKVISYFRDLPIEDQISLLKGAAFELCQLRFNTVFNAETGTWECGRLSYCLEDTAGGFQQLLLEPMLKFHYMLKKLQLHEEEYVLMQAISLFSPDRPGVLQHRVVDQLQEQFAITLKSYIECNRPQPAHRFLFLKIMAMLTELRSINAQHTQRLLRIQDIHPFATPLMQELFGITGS
# Outline: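 Human PXR protein, cell-free; compound added, incubated 2 h, TR-FRET read. Signal decrease vs DMSO = binding. Screened 25 uM duplicate, actives re-run as dilution series.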
# [2] = target: guinea pig Sigma Receptor, Non-selective Binding, SIGMAR1 (gene 100135589) (UniProt Q60492); experiment: NVS_OR_gSIGMA_NonSelective: NovaScreen (NVS) Nuclear Receptor Binding Assay for guinea pig Sigma Receptor, Non-selective Binding (AID 2283367)
# Chain of guinea pig Sigma Receptor, Non-selective Binding, SIGMAR1 (gene 100135589) (Q60492 whole entry, looked up): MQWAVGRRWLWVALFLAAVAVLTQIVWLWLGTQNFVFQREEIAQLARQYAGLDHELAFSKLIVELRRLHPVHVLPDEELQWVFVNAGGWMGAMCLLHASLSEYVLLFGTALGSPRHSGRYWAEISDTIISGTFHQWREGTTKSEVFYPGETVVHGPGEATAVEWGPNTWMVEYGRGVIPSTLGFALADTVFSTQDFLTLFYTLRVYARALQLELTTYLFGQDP
# Outline: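 Membranes from guinea pig brain incubated with radioligand and test chemical for 1 h, then filtered and scintillation-counted. Duplicate primary testing at 25 uM, with concentration-series follow-up for actives.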
# [3] = target: Glucocorticoid receptor (Homo sapiens) (UniProt P04150); experiment: NVS_NR_hGR: NovaScreen (NVS) Nuclear Receptor Binding Assay for human Glucocorticoid Receptor (GR) (AID 2283363);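 for AC50: activity is loss of specific radioligand binding signal relative to DMSO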
# Chain of Glucocorticoid receptor (Homo sapiens) (P04150 whole entry, looked up): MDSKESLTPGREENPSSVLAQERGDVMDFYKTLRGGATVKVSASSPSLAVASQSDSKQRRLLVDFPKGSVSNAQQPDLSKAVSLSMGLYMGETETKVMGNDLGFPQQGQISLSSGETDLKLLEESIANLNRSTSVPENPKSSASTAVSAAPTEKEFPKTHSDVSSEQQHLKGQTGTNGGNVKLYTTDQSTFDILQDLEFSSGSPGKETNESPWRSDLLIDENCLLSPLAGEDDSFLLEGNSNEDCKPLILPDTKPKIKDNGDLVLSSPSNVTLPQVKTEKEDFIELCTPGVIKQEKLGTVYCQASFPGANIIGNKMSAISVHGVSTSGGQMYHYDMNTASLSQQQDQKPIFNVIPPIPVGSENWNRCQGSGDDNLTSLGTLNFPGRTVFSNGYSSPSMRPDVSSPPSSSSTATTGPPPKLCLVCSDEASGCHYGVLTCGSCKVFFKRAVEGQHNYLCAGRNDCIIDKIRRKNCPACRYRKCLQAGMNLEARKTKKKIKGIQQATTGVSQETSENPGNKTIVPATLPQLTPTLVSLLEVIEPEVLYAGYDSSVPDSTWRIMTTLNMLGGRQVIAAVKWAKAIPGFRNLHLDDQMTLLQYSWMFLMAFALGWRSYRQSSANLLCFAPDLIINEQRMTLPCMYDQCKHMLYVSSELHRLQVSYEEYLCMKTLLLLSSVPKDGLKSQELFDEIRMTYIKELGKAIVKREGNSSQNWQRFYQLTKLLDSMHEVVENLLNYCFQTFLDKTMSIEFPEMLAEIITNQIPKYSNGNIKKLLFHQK
# Outline: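 Filter scintillation readout of tritiated/iodinated radioligand displaced by test chemical; cell-free extracted protein; 16 h. DMSO = negative control/baseline. Duplicate single-point 25 uM screen, then concentration-response on actives.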
# [4] = target: Peroxisome proliferator-activated receptor gamma (Homo sapiens) (UniProt P37231); experiment: NVS_NR_hPPARg: NovaScreen (NVS) Nuclear Receptor Binding Assay for human Peroxisome Proliferator-activated Receptor gamma (PPARg) (AID 2283370)
# Chain of Peroxisome proliferator-activated receptor gamma (Homo sapiens) (P37231 whole entry, looked up): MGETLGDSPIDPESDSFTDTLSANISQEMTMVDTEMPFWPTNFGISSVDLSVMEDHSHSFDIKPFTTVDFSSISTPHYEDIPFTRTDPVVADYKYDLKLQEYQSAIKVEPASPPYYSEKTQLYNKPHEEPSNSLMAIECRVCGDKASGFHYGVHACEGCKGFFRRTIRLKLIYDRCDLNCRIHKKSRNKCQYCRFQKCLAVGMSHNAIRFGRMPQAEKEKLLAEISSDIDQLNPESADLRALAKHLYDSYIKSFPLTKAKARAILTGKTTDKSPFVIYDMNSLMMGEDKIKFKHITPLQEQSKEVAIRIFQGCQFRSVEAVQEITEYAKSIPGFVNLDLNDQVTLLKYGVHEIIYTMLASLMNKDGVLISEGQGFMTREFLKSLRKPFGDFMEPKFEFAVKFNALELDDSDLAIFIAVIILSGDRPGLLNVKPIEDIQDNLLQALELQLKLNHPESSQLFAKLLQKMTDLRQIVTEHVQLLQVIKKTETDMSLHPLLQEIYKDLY
# Outline: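 Chemicals were tested first in duplicate at 25 uM, then in concentration series if active. Binding to cell-free PPARg protein was measured by fluorescence polarization after 2 h, with loss of signal scored against DMSO.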
# [5] = test system: guinea pig Dopamine Transporter (DAT), gene 100714898; experiment: NVS_TR_gDAT: NovaScreen (NVS) Transporter Assay for guinea pig Dopamine Transporter (DAT) (AID 2283369);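 note: active compounds lower bound radioligand signal relative to DMSO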
# Outline: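 Scintillation counts of filter-retained radioligand report binding to guinea pig striatal membranes after 2 h. Activity scored as signal loss relative to DMSO, first at 25 uM in duplicate, then in concentration series to 50 uM.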
# [6] = target: rat Androgen Receptor (AR), Ar (gene 24208) (UniProt P15207); experiment: NVS_NR_rAR: NovaScreen (NVS) Nuclear Receptor Binding Assay for rat Androgen Receptor (AR) (AID 2283366)
# Chain of rat Androgen Receptor (AR), Ar (gene 24208) (P15207 whole entry, looked up): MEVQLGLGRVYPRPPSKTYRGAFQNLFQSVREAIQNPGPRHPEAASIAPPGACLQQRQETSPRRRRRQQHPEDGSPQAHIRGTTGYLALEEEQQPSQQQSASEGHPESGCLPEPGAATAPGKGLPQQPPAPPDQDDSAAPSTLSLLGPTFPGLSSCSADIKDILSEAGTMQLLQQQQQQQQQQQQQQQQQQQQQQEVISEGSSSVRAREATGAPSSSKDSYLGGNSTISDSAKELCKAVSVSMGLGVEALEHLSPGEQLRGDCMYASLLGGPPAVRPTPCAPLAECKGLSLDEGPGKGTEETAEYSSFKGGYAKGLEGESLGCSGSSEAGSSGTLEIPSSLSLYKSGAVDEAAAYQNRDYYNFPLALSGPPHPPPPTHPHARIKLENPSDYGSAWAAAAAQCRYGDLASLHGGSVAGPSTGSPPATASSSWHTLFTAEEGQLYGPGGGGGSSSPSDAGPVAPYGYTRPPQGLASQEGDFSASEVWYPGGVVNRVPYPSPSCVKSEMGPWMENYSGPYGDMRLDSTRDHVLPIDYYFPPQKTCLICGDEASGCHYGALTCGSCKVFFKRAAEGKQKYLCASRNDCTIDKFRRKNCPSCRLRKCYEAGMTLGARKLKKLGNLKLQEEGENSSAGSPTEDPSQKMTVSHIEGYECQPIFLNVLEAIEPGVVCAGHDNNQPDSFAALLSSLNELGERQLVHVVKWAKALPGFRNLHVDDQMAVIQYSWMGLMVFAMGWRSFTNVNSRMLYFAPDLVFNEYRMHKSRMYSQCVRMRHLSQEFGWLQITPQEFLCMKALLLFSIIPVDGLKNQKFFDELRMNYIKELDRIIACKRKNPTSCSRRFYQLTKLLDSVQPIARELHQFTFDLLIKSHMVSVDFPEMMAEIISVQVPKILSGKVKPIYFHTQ
# Outline: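 Actives from a duplicate single-concentration (25 uM) primary run went on to concentration series. Displacement of radioligand was counted by filtration and scintillation, 18 h post-dose, using prostate extracts from testosterone-pretreated rats, with DMSO as baseline.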
# [7] = target: human Adenosine Transporter (Adot), SLC29A1 (gene 2030) (UniProt Q99808); experiment: NVS_TR_hAdoT: NovaScreen (NVS) Transporter Assay for human Adenosine Transporter (Adot) (AID 2283368)
# Chain of human Adenosine Transporter (Adot), SLC29A1 (gene 2030) (Q99808 whole entry, looked up): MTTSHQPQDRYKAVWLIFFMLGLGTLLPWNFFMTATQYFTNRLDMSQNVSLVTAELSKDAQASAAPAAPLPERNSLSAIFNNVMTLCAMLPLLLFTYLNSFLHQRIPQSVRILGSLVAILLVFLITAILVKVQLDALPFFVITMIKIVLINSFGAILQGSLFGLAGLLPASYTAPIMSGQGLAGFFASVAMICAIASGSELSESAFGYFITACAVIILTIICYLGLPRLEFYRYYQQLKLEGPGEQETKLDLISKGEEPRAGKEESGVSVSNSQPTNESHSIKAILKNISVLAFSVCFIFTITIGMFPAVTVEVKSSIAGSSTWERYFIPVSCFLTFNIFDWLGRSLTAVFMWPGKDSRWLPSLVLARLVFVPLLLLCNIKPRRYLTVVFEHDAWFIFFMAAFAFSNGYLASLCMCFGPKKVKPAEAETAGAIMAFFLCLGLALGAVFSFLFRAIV
# Outline: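 Binding displacement on U937 extracted protein, read 1 h post-dose by filtration and scintillation counting. Primary duplicate test at 25 uM, then singleton concentration series with 50 uM top; DMSO baseline.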
# [8] = target: human Thyroid Receptor Alpha (TRa), THRA (gene 7067) (UniProt P10827); experiment: NVS_NR_hTRa_Antagonist: NovaScreen (NVS) Nuclear Receptor Binding Assay for human Thyroid Receptor Alpha Antagonism (TRa) (AID 2283362);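 note: activity is loss of signal relative to DMSO baseline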
# Chain of human Thyroid Receptor Alpha (TRa), THRA (gene 7067) (P10827 whole entry, looked up): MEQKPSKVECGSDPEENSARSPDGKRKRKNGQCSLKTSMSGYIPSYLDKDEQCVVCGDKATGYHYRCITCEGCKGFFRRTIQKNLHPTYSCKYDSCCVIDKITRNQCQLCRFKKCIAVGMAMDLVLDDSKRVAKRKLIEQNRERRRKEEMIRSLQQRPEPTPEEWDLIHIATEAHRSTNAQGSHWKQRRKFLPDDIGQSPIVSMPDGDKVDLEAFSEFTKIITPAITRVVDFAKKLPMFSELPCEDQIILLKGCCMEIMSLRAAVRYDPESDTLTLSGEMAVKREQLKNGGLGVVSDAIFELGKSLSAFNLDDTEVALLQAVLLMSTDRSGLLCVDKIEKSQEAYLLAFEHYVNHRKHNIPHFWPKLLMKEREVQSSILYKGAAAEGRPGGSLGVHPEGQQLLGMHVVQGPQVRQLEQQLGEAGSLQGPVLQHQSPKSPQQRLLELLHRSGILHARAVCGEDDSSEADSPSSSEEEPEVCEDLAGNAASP
# Outline: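 Extracted protein, cell-free; 1 h incubation after dosing; AlphaLISA chemiluminescence binding readout. DMSO = baseline/neg ctrl; signal loss = activity. Primary: duplicate, 25 uM; secondary: conc. series on actives.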
# [9] = target: Retinoic acid receptor alpha (Homo sapiens) (UniProt P10276); experiment: NVS_NR_hRARa_Agonist: NovaScreen (NVS) Nuclear Receptor Binding Assay for human Retinoic Acid Alpha Receptor Agonism (RAR) (AID 2283361)
# Chain of Retinoic acid receptor alpha (Homo sapiens) (P10276 whole entry, looked up): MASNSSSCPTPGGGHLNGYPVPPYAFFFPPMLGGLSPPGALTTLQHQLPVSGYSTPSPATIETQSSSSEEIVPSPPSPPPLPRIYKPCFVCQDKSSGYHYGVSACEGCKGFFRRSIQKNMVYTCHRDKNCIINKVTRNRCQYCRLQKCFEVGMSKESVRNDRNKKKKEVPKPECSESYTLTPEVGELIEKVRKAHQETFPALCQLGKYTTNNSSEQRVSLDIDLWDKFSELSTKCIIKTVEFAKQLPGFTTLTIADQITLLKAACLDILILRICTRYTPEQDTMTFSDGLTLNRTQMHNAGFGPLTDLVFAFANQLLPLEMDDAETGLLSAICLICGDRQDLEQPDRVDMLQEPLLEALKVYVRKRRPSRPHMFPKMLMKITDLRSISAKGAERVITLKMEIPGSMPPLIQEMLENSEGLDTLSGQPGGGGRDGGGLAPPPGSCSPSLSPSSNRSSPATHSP
# Outline: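 TR-FRET signal, 2 h post-dosing; cell-free extracted protein; DMSO = baseline, positive fitting direction; 25 uM single-point duplicate, then concentration series for actives.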
# [10] = test system: rat Norepinephrine Transporter (NET), gene 83511; experiment: NVS_TR_rNET: NovaScreen (NVS) Transporter Assay for rat Norepinephrine Transporter (NET) (AID 2283373)
# Outline: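 Competitive radioligand displacement at the rat NET using forebrain membrane preparations, 1 h incubation, filter-based scintillation readout. Primary testing in duplicate at a single 25 uM concentration; confirmed actives retested across concentrations.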
smiles,measurement,setting,value
CCCCCC(C)OC(=O)COc1ccc(Cl)c2cccnc12 (centres undefined),outcome,[1],inactive
CC[N+](CC)(CC)Cc1ccccc1,AC50,[2],15.5 µM (active)
CCCCCCCCCCCC,AC50,[3],0.703 µM (active)
same,AC50,[1],2.03 µM (active)
same,AC50,[4],0.401 µM (active)
same,outcome,[4],inactive
CCC(C)c1ccccc1O (centres undefined),outcome,[5],inactive
same,outcome,[4],inactive
CC(C)(c1ccc(Oc2ccc(N)cc2)cc1)c1ccc(Oc2ccc(N)cc2)cc1,outcome,[6],inactive
CC(C)[C@@H]1CC[C@@H](C)C[C@H]1O,outcome,[4],inactive
CS(=O)(=O)c1ccc([C@@H](CC2CCCC2)C(=O)Nc2cnccn2)cc1Cl,AC50,[7],25 µM (active)
C=CC(=C)CC/C=C(\C)CCC=C(C)C,outcome,[3],inactive
CCCCc1ccc2ccccc2c1S(=O)(=O)O,AC50,[3],7.95 µM (active)
same,AC50,[1],4.06 µM (active)
same,outcome,[4],inactive
CC(C)(C)c1ccc(O)c(O)c1,AC50,[5],45.5 µM (active)
Cc1[nH]nc2c1N=C(c1ccccc1Cl)c1cc([N+](=O)[O-])ccc1N2,outcome,[8],inactive
O=C1NS(=O)(=O)c2ccccc21,outcome,[1],inactive
O=C1OC2(c3ccccc31)c1cc(I)c(O)c(I)c1Oc1c2cc(I)c(O)c1I,AC50,[9],19.9 µM (active)
NC(=NCCCCCCN=C(N)/N=C(\N)Nc1ccc(Cl)cc1)/N=C(\N)Nc1ccc(Cl)cc1,AC50,[3],3.08 µM (active)
same,outcome,[1],inactive
same,AC50,[6],15.4 µM (active)
same,AC50,[2],23.1 µM (active)
same,AC50,[5],0.868 µM (active)
O=C(CCCN1CCC(O)(c2ccc(Cl)cc2)CC1)c1ccc(F)cc1,AC50,[5],0.923 µM (active)
same,outcome,[10],inactive
c1cnc2c(c1)ccc1cccnc12,AC50,[8],0.241 µM (active)
C[C@]12CC[C@@H]3c4ccc(O)cc4CC[C@H]3[C@@H]1C[C@@H](O)[C@@H]2O,outcome,[3],inactive
same,AC50,[5],3.04 µM (active)
